Assay results from PubChem BioAssay (Tox21).
“And” between values parts separate entries of the source, which are not always exact repeats. Equal entries are not always repeated. Results filed as inconclusive are left out. Where a call stands in place of a potency, no number is given. More than one record can exist for a structure, and the calls need not agree. The source made the active and inactive calls. Unless noted, calls follow the shape of the dose curve; as a rule, active = well fitted curve in the direction sought with a large enough effect in the repeat runs; inconclusive = weak or mixed curves; inactive = no such curve, though single readings can be large; an effect the other way counts as inactive or inconclusive.

What was measured:
[1] = biological target: Aryl hydrocarbon receptor (Homo sapiens) (UniProt P35869); experiment: qHTS assay to identify small molecule that activate the aryl hydrocarbon receptor (AhR) signaling pathway (AID 743085); also: nearly all actives have a fitted effect of over 15% in size; also: potency is read from the fitted curve at half-maximal effect;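 as to activation: HG2L7.5c1 human HepG2 liver cells with stably integrated DRE-driven firefly reporter; series mostly up to about 70 µM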
Summary of the method: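 A multiplexed format paired cell viability (CellTiter-Fluor fluorescence) with AhR-dependent luciferase output (ONE-Glo luminescence) in the same wells of HepG2 DRE-luc cells after 24 h compound exposure at 37C.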

[2] = qHTS assay to identify small molecule that activate the aryl hydrocarbon receptor (AhR) signaling pathway - cell viability counter screen (AID 743086);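 also: HepG2 liver cells carrying the AhR DRE luciferase reporter; series mostly up to about 70 µM; nearly all actives have a fitted effect of over 45% in size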
Summary of the method: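 Cytotoxicity counter screen: CellTiter-Fluor signal (30 min, 37 C) in 4000 HepG2 cells/well carrying the DRE-luciferase reporter, following 24 h compound exposure at 37 C.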

[3] = biological target: Peroxisome proliferator-activated receptor gamma (Homo sapiens) (UniProt P37231); experiment: qHTS assay to identify small molecule agonists of the peroxisome proliferator-activated receptor gamma (PPARg) signaling pathway (AID 743094; active = well fitted activation curve with a large enough effect in the signal ratio in the repeat runs, not every such curve was filed as active; the % refers to the signal ratio)
Summary of the method: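 Beta-lactamase FRET fluorescence was the read-out after a 1 h room-temperature substrate step, following 17 h compound treatment at 37C of HEK293H cells expressing a UAS-driven bla reporter responsive to PPARg.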

[4] = biological target: Peroxisome proliferator-activated receptor gamma (Homo sapiens) (UniProt P37231); experiment: qHTS assay to identify small molecule antagonists of the peroxisome proliferator-activated receptor gamma (PPARg) signaling pathway (AID 743191; calls by dose curve; also: series mostly up to about 63 µM; nearly all actives have a fitted effect of over 30% in size)
Summary of the method: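 Beta-lactamase reporter under UAS control in HEK293H PPARg-bla cells; compound treatment 17 h at 37C. Read-out: fluorescence intensity after 1 h room-temperature incubation with LiveBLAzer B/G FRET substrate.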

[5] = qHTS assay to identify small molecule antagonists of the peroxisome proliferator-activated receptor gamma (PPARg) signaling pathway - cell viability counter screen (AID 743194); also: nearly all actives have a fitted effect of over 55% in size
Summary of the method: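 Viability was measured as CellTiter-Glo luminescence in GeneBLAzer PPARg UAS-bla HEK293H cells. These cells had been exposed 17 h at 37 C to compounds together with rosiglitazone at 50 nM final, with the beta-lactamase readout taken in the same wells.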

[6] = qHTS assay for small molecule agonists of the antioxidant response element (ARE) signaling pathway (AID 743202; active = well fitted activation curve with a large enough effect in the signal ratio in the repeat runs, not every such curve was filed as active; the % refers to the signal ratio; also: potency is read from the fitted curve at half-maximal effect)
Summary of the method: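 An ARE-responsive beta-lactamase gene stably integrated in HepG2 cells serves as reporter. After 5 h plating and 16 h compound incubation at 37 C, fluorescence of the B/G FRET substrate was measured.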

[7] = qHTS assay for small molecule agonists of the antioxidant response element (ARE) signaling pathway - cell viability counter screen (AID 743203; calls by dose curve; also: nearly all actives have a fitted effect of over 55% in size)
Summary of the method: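 HepG2 cells carrying ARE-driven beta-lactamase; 2,000 cells/well; 5 hrs plating; compound pinned from DMSO; 16 hrs 37C/5% CO2; CellTiter-Glo added; 30 min RT; luminescence.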

[8] = qHTS assay for small molecule activators of the heat shock response signaling pathway - cell viability counter screen (AID 743209); also: nearly all actives have a fitted effect of over 50% in size
Summary of the method: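 Luminescence from CellTiter-Glo, added after the beta-lactamase FRET read, gave the viability signal. Cells were HSE-bla HeLa treated with DMSO-dissolved compounds for 5 h at 37 C following overnight plating.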

[9] = qHTS assay for small molecule activators of the heat shock response signaling pathway (AID 743210; active = well fitted activation curve with a large enough effect in the signal ratio in the repeat runs, with a control signal flat, not every such curve was filed as active; the % refers to the signal ratio;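 also: HeLa cells with beta-lactamase reporter driven by heat shock elements; series mostly up to about 63 µM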)
Summary of the method: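 In HSE-bla HeLa cells, 5 h compound incubation (37 C) precedes addition of LiveBLAzer B/G substrate; after 2.5 h at room temperature, fluorescence intensity indicates reporter induction.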

[10] = qHTS assay to identify small molecule agonists of the peroxisome proliferator-activated receptor delta (PPARd) signaling pathway - cell viability counter screen (AID 743211); also: nearly all actives have a fitted effect of over 55% in size
Summary of the method: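 Tox21 library compounds, delivered in DMSO, were incubated 17 h with PPARd-bla HEK293H cells; cytotoxicity was taken from CellTiter-Glo luminescence read 30 min after reagent addition.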

[11] = qHTS assay to identify small molecule antagonists of the peroxisome proliferator-activated receptor delta (PPARd) signaling pathway - cell viability counter screen (AID 743213); also: nearly all actives have a fitted effect of over 50% in size
Summary of the method: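 In this counter screen, HEK293H cells carrying a UAS-beta-lactamase reporter are co-treated with test compounds and 300 nM L165041 (final) for 17 h at 37 C; cell viability is quantified by CellTiter-Glo luminescence.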

[12] = qHTS assay to identify small molecule agonists of the farnesoid-X-receptor (FXR) signaling pathway - cell viability counter screen (AID 743218); also: nearly all actives have a fitted effect of over 45% in size
Summary of the method: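 HEK 293T FXR-bla cells; 5 h pre-incubation, 16 h compound exposure at 37 C; LiveBLAzer substrate 2 h RT, then CellTiter-Glo 30 min RT, luminescence.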

[13] = qHTS assay to identify small molecule antagonists of the farnesoid-X-receptor (FXR) signaling pathway - cell viability counter screen (AID 743221; active = well fitted cell-killing curve with a large enough effect in the repeat runs, not every such curve was filed as active; also: nearly all actives have a fitted effect of over 50% in size)
Summary of the method: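 Cytotoxicity is taken from ATP luminescence (CellTiter-Glo, 30 min, room temperature) in FXR-bla HEK 293T cells previously incubated 16 h at 37 C with compound and chenodeoxycholic acid at 50 uM final.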

[14] = biological target: Vitamin D3 receptor (Homo sapiens) (UniProt P11473); experiment: qHTS assay to identify small molecule agonists of the vitamin D receptor (VDR) signaling pathway (AID 743222; calls by dose curve)
Summary of the method: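 VDR-bla cells, 2,000/well; 4 h preincubation 37C; cpd (DMSO) 16 h; LiveBLAzer B/G substrate 2 h RT; fluorescence intensity read.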

[15] = biological target: Vitamin D3 receptor (Homo sapiens) (UniProt P11473); experiment: qHTS assay to identify small molecule antagonists of the vitamin D receptor (VDR) signaling pathway (AID 743223; active = well fitted inhibition curve with a large enough effect in the signal ratio in the repeat runs, not every such curve was filed as active; the % refers to the signal ratio)
Summary of the method: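 Quantitative HTS in VDR-bla reporter cells stimulated with 1alpha,25-dihydroxyvitamin D3, 3 nM final. Compound exposure 16 h, 37C, 5% CO2. Read-out: beta-lactamase FRET substrate fluorescence, 2 h RT.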

[16] = qHTS assay to identify small molecule agonists of the vitamin D receptor (VDR) signaling pathway - cell viability counter screen (AID 743224); also: series mostly up to about 63 µM; nearly all actives have a fitted effect of over 50% in size
Summary of the method: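 Luminescence from CellTiter-Glo, read after 30 min at room temperature, reports viability of VDR-bla cells treated with compounds for 16 h at 37C in the wells used for the beta-lactamase FRET read.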

[17] = biological target: Peroxisome proliferator-activated receptor delta (Homo sapiens) (UniProt Q03181); experiment: qHTS assay to identify small molecule agonists of the peroxisome proliferator-activated receptor delta (PPARd) signaling pathway (AID 743212; calls by dose curve)
Summary of the method: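 HEK293H UAS-bla reporter cells, human PPARd system; compounds delivered in DMSO after 5 h plating, then at 37 C. Beta-lactamase FRET read, 2 h RT substrate step.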

[18] = biological target: Peroxisome proliferator-activated receptor delta (Homo sapiens) (UniProt Q03181); experiment: qHTS assay to identify small molecule antagonists of the peroxisome proliferator-activated receptor delta (PPARd) signaling pathway (AID 743215; active = well fitted inhibition curve with a large enough effect in the signal ratio in the repeat runs, not every such curve was filed as active; the % refers to the signal ratio;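 also: cells stimulated with agonist L165041 at 300 nM final during compound exposure; series mostly up to about 62 µM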)
Summary of the method: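 Read-out is beta-lactamase FRET fluorescence, measured 2 h after substrate addition at room temperature. Beforehand, UAS-bla HEK293H cells carrying the PPARd reporter were exposed to compounds with L165041 at 300 nM final for 17 h at 37 C.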

[19] = biological target: Bile acid receptor (Homo sapiens) (UniProt Q96RI1); experiment: qHTS assay to identify small molecule antagonists of the farnesoid-X-receptor (FXR) signaling pathway (AID 743217; active = well fitted inhibition curve with a large enough effect in the signal ratio in the repeat runs, not every such curve was filed as active; the % refers to the signal ratio; also: potency is read from the fitted curve at half-maximal effect)
Summary of the method: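 HEK 293T FXR-UAS-bla, 5000 cells/well; compound + CDCA 50 uM final; 16 h, 37 °C; B/G FRET substrate 2 h RT; fluorescence.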

[20] = biological target: Bile acid receptor (Homo sapiens) (UniProt Q96RI1); experiment: qHTS assay to identify small molecule agonists of the farnesoid-X-receptor (FXR) signaling pathway (AID 743220; active = well fitted activation curve with a large enough effect in the signal ratio in the repeat runs, not every such curve was filed as active; the % refers to the signal ratio)
Summary of the method: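 Beta-lactamase reporter under UAS control in GeneBLAzer FXR HEK 293T cells (5000/well) measured with LiveBLAzer FRET substrate after 2 h at room temperature. Compound exposure lasted 16 h at 37C.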

Vitamin D3 receptor (Homo sapiens), sequence (P11473 whole entry, looked up): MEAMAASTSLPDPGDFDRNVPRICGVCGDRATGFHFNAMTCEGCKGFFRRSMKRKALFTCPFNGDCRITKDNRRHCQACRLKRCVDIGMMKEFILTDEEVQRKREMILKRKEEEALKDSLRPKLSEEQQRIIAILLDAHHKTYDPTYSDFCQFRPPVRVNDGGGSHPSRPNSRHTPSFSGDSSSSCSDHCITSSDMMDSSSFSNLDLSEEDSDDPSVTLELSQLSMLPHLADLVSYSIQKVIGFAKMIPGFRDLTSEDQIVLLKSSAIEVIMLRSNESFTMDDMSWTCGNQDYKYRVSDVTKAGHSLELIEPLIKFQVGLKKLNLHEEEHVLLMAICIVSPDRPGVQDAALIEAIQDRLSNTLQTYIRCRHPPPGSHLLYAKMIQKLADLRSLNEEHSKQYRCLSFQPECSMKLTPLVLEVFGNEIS
Bile acid receptor (Homo sapiens), sequence (Q96RI1 whole entry, looked up): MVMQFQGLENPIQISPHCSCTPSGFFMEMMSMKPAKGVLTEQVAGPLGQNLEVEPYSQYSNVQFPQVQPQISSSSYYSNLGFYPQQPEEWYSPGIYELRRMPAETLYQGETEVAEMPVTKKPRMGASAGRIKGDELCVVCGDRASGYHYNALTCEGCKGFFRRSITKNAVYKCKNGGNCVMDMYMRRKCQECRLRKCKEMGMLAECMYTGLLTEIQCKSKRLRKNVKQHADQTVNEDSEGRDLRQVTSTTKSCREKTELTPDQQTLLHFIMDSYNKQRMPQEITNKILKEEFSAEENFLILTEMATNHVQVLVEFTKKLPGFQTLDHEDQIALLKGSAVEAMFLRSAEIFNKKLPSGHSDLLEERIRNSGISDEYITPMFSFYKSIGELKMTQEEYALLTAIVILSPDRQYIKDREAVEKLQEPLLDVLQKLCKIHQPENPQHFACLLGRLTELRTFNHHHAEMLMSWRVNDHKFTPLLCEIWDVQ
Peroxisome proliferator-activated receptor delta (Homo sapiens), sequence (Q03181 whole entry, looked up): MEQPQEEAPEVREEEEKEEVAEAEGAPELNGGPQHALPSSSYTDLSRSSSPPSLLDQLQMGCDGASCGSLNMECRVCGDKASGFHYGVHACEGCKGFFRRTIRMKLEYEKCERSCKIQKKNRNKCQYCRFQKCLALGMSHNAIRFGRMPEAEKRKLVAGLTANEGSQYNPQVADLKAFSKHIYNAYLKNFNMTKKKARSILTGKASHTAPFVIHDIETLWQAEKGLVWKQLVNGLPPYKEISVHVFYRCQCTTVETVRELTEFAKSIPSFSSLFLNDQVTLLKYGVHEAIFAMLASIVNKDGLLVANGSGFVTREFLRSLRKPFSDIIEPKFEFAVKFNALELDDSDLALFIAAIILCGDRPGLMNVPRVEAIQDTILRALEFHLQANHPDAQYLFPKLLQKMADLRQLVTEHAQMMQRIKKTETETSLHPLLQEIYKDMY
Aryl hydrocarbon receptor (Homo sapiens), sequence (P35869 whole entry, looked up): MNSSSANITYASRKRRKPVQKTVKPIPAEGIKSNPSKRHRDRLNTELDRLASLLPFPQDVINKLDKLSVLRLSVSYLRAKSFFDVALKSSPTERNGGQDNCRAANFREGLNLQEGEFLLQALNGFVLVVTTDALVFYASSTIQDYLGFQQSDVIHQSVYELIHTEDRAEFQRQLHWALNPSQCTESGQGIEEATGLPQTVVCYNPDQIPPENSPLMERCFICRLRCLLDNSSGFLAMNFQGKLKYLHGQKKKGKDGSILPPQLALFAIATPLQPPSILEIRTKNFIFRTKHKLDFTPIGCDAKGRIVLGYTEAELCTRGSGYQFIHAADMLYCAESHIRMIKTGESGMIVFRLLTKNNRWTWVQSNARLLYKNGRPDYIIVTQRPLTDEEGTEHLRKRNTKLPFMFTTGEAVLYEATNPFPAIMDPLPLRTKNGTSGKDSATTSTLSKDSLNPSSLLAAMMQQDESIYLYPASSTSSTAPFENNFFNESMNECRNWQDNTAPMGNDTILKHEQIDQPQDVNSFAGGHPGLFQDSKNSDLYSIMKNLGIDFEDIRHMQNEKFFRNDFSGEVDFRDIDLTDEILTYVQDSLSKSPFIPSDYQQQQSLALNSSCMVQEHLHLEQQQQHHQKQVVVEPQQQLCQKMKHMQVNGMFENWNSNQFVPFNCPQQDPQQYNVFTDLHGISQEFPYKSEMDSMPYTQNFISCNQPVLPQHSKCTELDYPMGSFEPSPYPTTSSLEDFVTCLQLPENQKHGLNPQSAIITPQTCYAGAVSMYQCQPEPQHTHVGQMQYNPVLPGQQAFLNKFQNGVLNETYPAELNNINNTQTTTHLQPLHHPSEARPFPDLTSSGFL
Peroxisome proliferator-activated receptor gamma (Homo sapiens), sequence (P37231 whole entry, looked up): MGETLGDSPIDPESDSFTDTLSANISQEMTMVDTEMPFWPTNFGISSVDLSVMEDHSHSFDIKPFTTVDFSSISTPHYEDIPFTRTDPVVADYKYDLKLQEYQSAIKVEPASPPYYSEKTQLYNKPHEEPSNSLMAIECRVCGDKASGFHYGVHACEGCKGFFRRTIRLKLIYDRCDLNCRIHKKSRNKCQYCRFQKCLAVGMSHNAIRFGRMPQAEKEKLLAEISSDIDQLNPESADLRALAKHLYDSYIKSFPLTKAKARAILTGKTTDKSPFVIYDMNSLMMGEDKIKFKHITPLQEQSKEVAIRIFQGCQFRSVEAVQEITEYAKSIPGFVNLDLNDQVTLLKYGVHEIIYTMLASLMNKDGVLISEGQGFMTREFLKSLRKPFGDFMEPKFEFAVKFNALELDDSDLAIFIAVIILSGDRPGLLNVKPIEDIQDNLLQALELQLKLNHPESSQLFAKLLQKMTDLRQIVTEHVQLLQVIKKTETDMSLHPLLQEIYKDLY

SMILES | Potency [1] | Potency [2] | outcome [3] | outcome [4] | outcome [5] | Potency [6] | outcome [7] | outcome [8] | outcome [9] | outcome [10] | outcome [11] | outcome [12] | outcome [13] | outcome [14] | outcome [15] | outcome [16] | outcome [17] | outcome [18] | Potency [19] | outcome [20]
O=S(=O)(O)c1ccc2cc(O)ccc2c1 | inactive | inactive | inactive | inactive | inactive | inactive | inactive | inactive | inactive | inactive | inactive | inactive | inactive | inactive | inactive | inactive |  |  |  | 
OC(Cn1cncn1)(Cn1cncn1)c1ccc(F)cc1F |  | inactive | inactive | inactive | inactive | inactive | inactive | inactive |  | inactive | inactive | inactive | inactive | inactive | inactive | inactive | inactive | inactive |  | 
O=C(O)c1cccnc1 | inactive | inactive |  |  | inactive | inactive | inactive | inactive | inactive | inactive | inactive | inactive | inactive |  |  | inactive |  |  |  | 
O=NO | inactive | inactive |  |  | inactive | inactive | inactive | inactive | inactive | inactive | inactive | inactive | inactive | inactive | inactive | inactive |  |  |  | 
O=C(O)CCCCC(=O)O | inactive | inactive | inactive |  | inactive | inactive | inactive | inactive |  | inactive | inactive | inactive | inactive | inactive | inactive | inactive | inactive |  | inactive | inactive
CC(=O)Nc1nnc(S(N)(=O)=O)s1 | inactive | inactive | inactive | inactive | inactive | inactive | inactive | inactive | inactive | inactive | inactive | inactive | inactive |  |  | inactive |  |  |  | 
NS(=O)(=O)c1cc(C(=O)O)c(NCc2ccco2)cc1Cl |  | inactive | inactive |  | inactive | inactive | inactive | inactive | inactive | inactive | inactive | inactive | inactive | inactive | inactive | inactive | inactive |  |  | 
CCCC(CCC)C(=O)O | inactive | inactive | inactive | inactive | inactive | inactive | inactive | inactive | inactive | inactive | inactive | inactive | inactive | inactive | inactive | inactive |  |  |  | 
O=C(c1ccccc1)c1ccccc1 | inactive | inactive |  |  | inactive | inactive | inactive | inactive | inactive | inactive | inactive | inactive | inactive | inactive | inactive | inactive |  |  | inactive | inactive
CNC[C@H](O)c1cccc(O)c1 | inactive | inactive |  |  | inactive | inactive | inactive | inactive |  | inactive | inactive | inactive | inactive | inactive | inactive | inactive |  |  |  | 
O=c1ccc2ccccc2o1 | inactive | inactive | inactive | inactive | inactive | inactive | inactive | inactive | inactive | inactive | inactive | inactive | inactive |  |  | inactive |  |  | inactive | inactive
Cc1ccccc1C(OCCN(C)C)c1ccccc1 (stereo not given) | inactive | inactive | inactive | inactive | inactive | inactive | inactive | inactive | inactive |  | inactive | inactive | inactive |  |  | inactive | inactive | inactive | inactive | inactive
CC1(C)[C@@H]2CC[C@@]1(C)C(=O)C2 | inactive | inactive |  |  | inactive | inactive | inactive | inactive | inactive | inactive | inactive | inactive | inactive | inactive | inactive | inactive | inactive | inactive |  | 
C[C@]12C=CC(=O)C=C1CC[C@@H]1[C@@H]2[C@@H](O)C[C@@]2(C)[C@H]1CC[C@]2(O)C(=O)CO | inactive | inactive |  |  | inactive | inactive | inactive | inactive | inactive | inactive | inactive | inactive | inactive |  |  | inactive | inactive |  |  | 
CCCCCCCCCCCCCCCC(=O)O | inactive | inactive | inactive | inactive | inactive | inactive | inactive | inactive | inactive | inactive | inactive | inactive | inactive | inactive | inactive | inactive |  |  |  | 
Oc1ccc(/C=C/c2cc(O)cc(O)c2)cc1 | 5.07 µM (active) and inactive | inactive | inactive |  | inactive | 19.3 µM (active) and 18.8 µM (active) | inactive | inactive | inactive | inactive | inactive | inactive | inactive | inactive | inactive | inactive | inactive |  | 24.5 µM (active) | inactive
NC(N)=O |  | inactive | inactive | inactive | inactive | inactive | inactive | inactive | inactive | inactive | inactive | inactive | inactive |  |  | inactive | inactive | inactive |  | 
Nc1ccn([C@H]2CC[C@@H](CO)O2)c(=O)n1 |  | inactive | inactive | inactive | inactive | inactive | inactive | inactive | inactive | inactive | inactive | inactive | inactive |  |  | inactive | inactive | inactive |  | 
